The values that follow come from PubChem BioAssay (NCATS).

A number with no mark means an inactive call. Results filed as inconclusive are left out. Calls of active or inactive are those of the source. Unless noted, calls follow the shape of the dose curve; as a rule, active = well fitted curve in the direction sought with a large enough effect; inconclusive = small, poorly fitted or top-dose-only effect, or another doubt; inactive = no such curve, though single readings can be large; an effect the other way counts as inactive or inconclusive. Bridge positions count the residues as written; N and C are the ends. Square brackets hold non-standard residues; d marks the D form. Peptide text beside a SMILES is read from it. * marks the point of attachment. Ileψ(thiazoline)Cys = CC[C@H](C)[C@H](N)C1=N[C@H](C(=O)*)CS1; d(aIle) = CC[C@H](C)[C@@H](N)C(=O)O; dOrn = NCCC[C@@H](N)C(=O)O

Assay [1] concerns the target Cytochrome P450 3A4 (Homo sapiens) (UniProt P08684). In words: qHTS Assay for Activators of Cytochrome P450 3A4 (AID 885). Also: nearly all actives have a fitted effect of over 65% in size. Also: potency is read from the fitted curve at half-maximal effect. The method, boiled down: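 Human CYP3A4 (20 nM) with Luciferin-PPXE at 25 uM (its KM) in 200 mM KPO4; 10 min compound preincubation, then NADPH regeneration and 60 min reaction at RT. Luciferin read by luminescence; normalized to 57 uM ketoconazole full inhibition.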
(In general: Quantitative high-throughput screening tests each substance at several concentrations.)

A short description of assay [2]: S16 Schwann cell PMP22 intronic element firefly luciferase assay (AID 624032). Also: nearly all actives have a fitted effect of over 30% in size. Also: potency is read from the fitted curve at half-maximal effect. The method, boiled down:
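Rat S16 Schwann cells stably carrying a PMP22 intronic element-driven Fluc reporter were seeded overnight, then exposed to compounds for 24 h at 37 °C. Luminescence was normalized to PTC124 (positive control) and DMSO (0% activity).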

Assay [3] is described as follows: S16 Schwann cell PMP22 intronic element beta-lactamase assay (AID 624044; calls by dose curve;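 also: 0% = DMSO and -100% = potassium clavulanate positive control; nearly all actives have a fitted effect of over 15% in size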). The essentials:
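Rat S16 Schwann cells with beta-Lac driven by a PMP22 intronic element, compound-treated 24 h at 37 °C. LiveBLAzer FRET B/G read: 460 nm normalized to potassium clavulanate vs DMSO; 535 nm FRET as viability; concentration-effect curves classified.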

For another assay, the system named is 7G8. In words: qHTS profiling for inhibitors of Plasmodium falciparum proliferation (AID 504749). Also: nearly all actives have a fitted effect of over 60% in size. Also: potency is read from the fitted curve at half-maximal effect. The settings on record: P. falciparum in erythrocytes, SYBR Green DNA, 72 h; series mostly up to 12.8 µM. The method, boiled down: (§1)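 Parasite proliferation within erythrocytes, 72 h exposure. Endpoint: SYBR Green I fluorescence after overnight lysis at room temperature. Controls: 0.29 uM artemisinin, DMSO.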

The next assay concerns AA1029. The assay is described as above. The settings on record: P. falciparum in erythrocytes, SYBR Green DNA, 72 h; series mostly up to 12.8 µM. The method, boiled down:
as §1

The next assay concerns CP194. Described as above. The settings on record: P. falciparum in erythrocytes, SYBR Green DNA, 72 h; series mostly up to 12.8 µM. The method, boiled down:
as §1

For a further assay, the system named is CP211. The description is as above. The settings on record: P. falciparum in erythrocytes, SYBR Green DNA, 72 h; series mostly up to 12.8 µM. The method, boiled down:
as §1

A further assay relates to CP215. The assay is described as above. The settings on record: P. falciparum in erythrocytes, SYBR Green DNA, 72 h; series mostly up to 12.8 µM. The method, boiled down:
as §1

Another assay relates to CP291. Described as above. The settings on record: P. falciparum in erythrocytes, SYBR Green DNA, 72 h; series mostly up to 12.8 µM. The essentials:
as §1

Another assay has as its system CP335. The description is as above. The settings on record: P. falciparum in erythrocytes, SYBR Green DNA, 72 h; series mostly up to 12.8 µM. The essentials:
as §1

The subject of another assay is GB4. The assay is described as above. The settings on record: P. falciparum in erythrocytes, SYBR Green DNA, 72 h; series mostly up to 12.8 µM. The method, boiled down: as §1
The test system of another assay is P93_24. The description is as above. The settings on record: P. falciparum in erythrocytes, SYBR Green DNA, 72 h; series mostly up to 12.8 µM. The essentials: as §1
The next assay relates to P94_40. Described as above. The settings on record: P. falciparum in erythrocytes, SYBR Green DNA, 72 h; series mostly up to 12.8 µM. The essentials: as §1
A further assay deals with PC26. The assay is described as above. The settings on record: P. falciparum in erythrocytes, SYBR Green DNA, 72 h; series mostly up to 12.8 µM. The essentials:
as §1

In a further assay the test system is TAB109. The description is as above. The settings on record: P. falciparum in erythrocytes, SYBR Green DNA, 72 h; series mostly up to 12.8 µM. The essentials:
as §1

Another assay deals with W2. The assay is described as above. The settings on record: P. falciparum in erythrocytes, SYBR Green DNA, 72 h; series mostly up to 12.8 µM. The essentials:
as §1

A short description of assay [4]: qHTS Assay for Identification of Small Molecule Agonists for Hypoxia Response Element Signaling Pathway (AID 914; active = well fitted activation curve with a large enough effect in the signal ratio, with a control signal flat, not every such curve was filed as active; the % refers to the signal ratio; also: % of control where 0% means no effect). The settings on record: ME-180 (cervical carcinoma) HRE-bla reporter, beta-lactamase ratio, CoCl2, 17 h; activation: hits give high values. The essentials: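 HRE-bla ME-180 cells with beta-lactamase reporter under hypoxia response element, compounds with EC50 CoCl2 for 17 hours at 37 C. CCF4 substrate, 460nm/530nm emission ratio gave %Activity; AC50 from titration series.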

The nature of assay [5]: Confirmation and Secondary Assay for Modulators of Hemoglobin Beta Chain Splicing at IVS2 705 locus (AID 930).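 Also: HeLa cells stably expressing the EGFP-705 splicing reporter; GFP fluorescence per well restored by corrected splicing of the IVS2-705 intron in EGFP; % of control where 0% means no effect.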 The method, boiled down: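 HeLa cells stably carrying EGFP interrupted by mutant beta-globin intron 2 (IVS2-705) treated 2 days at 37C with compound; 500 nM antisense PNA as control. Correct splicing read as total peak GFP intensity per well by laser-scanning cytometry.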

In assay [6] the target is Cytochrome P450 3A4 (Homo sapiens) (UniProt P08684). In words: qHTS Assay for Inhibitors and Substrates of Cytochrome P450 3A4 (AID 884). Also: % is scaled to controls: 0 for no effect and ±100 for the full control effect; nearly all actives have a fitted effect of over 50% in size. The method, boiled down: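 20 nM human CYP3A4 with 25 uM Luciferin-PPXE (at KM) in 200 mM KPO4, preincubated 10 min with compound; NADPH regeneration started a 60 min RT reaction. Luciferin detected by luminescence, normalized to 57 uM ketoconazole as full inhibition.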
Cytochrome P450 3A4 (Homo sapiens), sequence (P08684 whole entry, looked up): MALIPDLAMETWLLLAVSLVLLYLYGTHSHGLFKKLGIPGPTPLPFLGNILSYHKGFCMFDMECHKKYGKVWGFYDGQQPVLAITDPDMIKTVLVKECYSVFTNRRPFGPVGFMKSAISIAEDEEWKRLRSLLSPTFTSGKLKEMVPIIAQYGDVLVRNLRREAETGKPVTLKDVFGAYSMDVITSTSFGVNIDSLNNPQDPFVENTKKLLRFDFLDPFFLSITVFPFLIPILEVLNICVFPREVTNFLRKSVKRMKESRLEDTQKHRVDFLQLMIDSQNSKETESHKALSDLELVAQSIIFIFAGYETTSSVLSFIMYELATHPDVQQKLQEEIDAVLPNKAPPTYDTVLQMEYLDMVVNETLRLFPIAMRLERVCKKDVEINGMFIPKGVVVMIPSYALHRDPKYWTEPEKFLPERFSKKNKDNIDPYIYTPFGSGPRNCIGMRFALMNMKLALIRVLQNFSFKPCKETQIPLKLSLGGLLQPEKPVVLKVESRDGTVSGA

Take `COC(=O)[C@@H]1[C@@H]2C[C@H]3c4[nH]c5cc(OC)ccc5c4CCN3C[C@@H]2C[C@H](OC(=O)c2cc(OC)c(OC)c(OC)c2)[C@H]1OC`: in assay [1], the Potency entry was “inactive”.

`CCN[C@@H]1C[C@H](N)[C@H](O[C@H]2OC(CN)=CC[C@H]2N)[C@@H](O)[C@H]1O[C@H]1OC[C@@](C)(O)[C@@H](NC)[C@@H]1O`: the Potency result (in assay [2]; in assay [3]; in the assay on 7G8; in the assay with AA1029; in the assay with CP194; in the assay with CP211) was “inactive” each time. In addition, the Potency entry with CP215, in the assay on CP291, in the assay on CP335, in the assay on GB4, in the assay with P93_24 and with P94_40 was “inactive” in each case. Moreover, the Potency entry in the assay with PC26, with TAB109 and with W2 was “inactive” throughout.

For the compound `O=C(N/N=C\c1ccc([N+](=O)[O-])o1)c1ccc(O)cc1`, the Potency in assay [2] was 3.46 µM (active); in the assay on 7G8, 0.794 µM (active); in the assay on AA1029 it was 3.98 µM (active); with CP194, 3.61 µM (active); with CP211, 5.73 µM (active); in the assay with CP215 it was 4.55 µM (active). Also, the Potency was 4.55 µM (active) in the assay on CP291; 2.03 µM (active) in the assay on CP335; 1.81 µM (active) with GB4; 2.82 µM (active) with P93_24; 3.55 µM (active) in the assay on P94_40; 5.73 µM (active) in the assay on PC26. For the same compound, the Potency in the assay on TAB109 was 2.24 µM (active); in the assay on W2, 1.81 µM (active).

Consider `CC[C@H](C)[C@H](N)C1=N[C@H](C(=O)N[C@@H](CC(C)C)C(=O)N[C@@H](CCC(=O)O)C(=O)N[C@@H](C(=O)N[C@H]2CCCCNC(=O)[C@@H](CC(N)=O)NC(=O)[C@@H](CC(=O)O)NC(=O)[C@@H](Cc3cnc[nH]3)NC(=O)[C@@H](Cc3ccccc3)NC(=O)[C@@H]([C@@H](C)CC)NC(=O)[C@@H](CCCN)NC2=O)[C@@H](C)CC)CS1` ({Ileψ(thiazoline)Cys}-LE[d(aIle)]K[dOrn][d(aIle)][dF][dH][dD][dN]; lactam 4-C), for which, in assay [4], the activation is -5.24%. The Potency entry (in assay [2]; in the assay with 7G8; with AA1029; in the assay on CP194; in the assay with CP211; in the assay on CP215) was “inactive” throughout. Also, the Potency entry with CP291, with CP335, in the assay on GB4, with P93_24, in the assay on P94_40 and with PC26 was “inactive” throughout. Further, the Potency result in the assay on TAB109 and with W2 was “inactive” throughout.

For the compound `C[C@@H]1O[C@H](O[C@@H]2\C=C/C=C\C=C/C=C\C[C@H](C)OC(=O)/C=C\[C@H]3O[C@@H]3C[C@H](O)C[C@]3(O)C[C@@H](O)[C@@H](C(=O)O)[C@H](C2)O3)[C@@H](O)[C@H](N)[C@@H]1O` (stereo in doubt), the Potency result (in assay [3]; in the assay with 7G8; in the assay with AA1029; in the assay on CP194; in the assay with CP211; in the assay with CP215) was “inactive” throughout. Moreover, the Potency entry with CP291, in the assay with CP335, with GB4, with P93_24, in the assay with P94_40 and with PC26 was “inactive” in each case. Further, the Potency result with TAB109 and in the assay on W2 was “inactive” throughout.

Consider `c1ccc2c(c1)CCC[C@@H]2C1=NCCN1`, for which the Potency entry (in assay [2]; in the assay on 7G8; with AA1029; with CP194; in the assay on CP211; in the assay with CP215) was “inactive” each time. Also, the Potency entry in the assay with CP291, in the assay on CP335, with GB4, in the assay on P93_24, in the assay on P94_40 and in the assay with PC26 was “inactive” throughout. Further, the Potency result with TAB109 and with W2 was “inactive” throughout.

For `COc1cc(C2Oc3cc(C4Oc5cc(O)cc(O)c5C(=O)C4O)ccc3OC2CO)ccc1O` (centres undefined), the Potency result in assay [1] and in [5] was “inactive” throughout.

Turning to `CC(=O)S[C@H]1CC2=CC(=O)CC[C@@]2(C)[C@H]2CC[C@@]3(C)[C@H](CC[C@]34CCC(=O)O4)[C@@H]12`, the activation in assay [4] was -20.6%.

Take `CC(=O)OCC(=O)[C@@]1(OC(C)=O)[C@H](C)C[C@H]2[C@@H]3C[C@H](F)C4=CC(=O)C=C[C@@]4(C)[C@]3(F)[C@H](O)C[C@@]21C`: the Potency result in assay [6] was “inactive”. In assay [1], the Potency was 6.31 µM (active).

With `C[C@@]12CCC(=O)C[C@@H]1CC(=O)[C@H]1[C@H]3CCC[C@]3(C)C(=O)C[C@@H]12` (tested in a mixture with another compound), the activation in [4] was -12.7%.
